DT40 TDP1 CPT – growth inhibition of DT40 Tdp1-/-;hTDP1 cells with camptothecin (screen for TDP1 inhibitors); chicken DT40 Tdp1-/-;hTDP1 cells + 20 nM CPT, ATP luminescence, 48 h; 420,000 compounds, 12% hits; Potency, µM (titrated, usually from 46.2 µM), without a hit: at the top dose activity change, negative = growth inhibition, hits mostly inhibitors; further: potency means the concentration at half of the fitted maximal effect; nearly all actives have a fitted effect of over 55% in size
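Chicken DT40 Tdp1-/- cells stably complemented with human TDP1 were seeded at 400 cells/well in medium containing 20 nM camptothecin, exposed to pin-transferred compounds, and grown at 37 °C for at least 48 hr. Viability was read as ATP luminescence.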
TDP1 cell noCPT – qHTS for Inhibitors of human tyrosyl-DNA phosphodiesterase 1 (TDP1): qHTS in cells in absence of CPT | DT40 Tdp1-/- hTDP1 cells, no CPT, ATP luminescence, 48 h | Potency, µM (doses to about 46.2 µM), without a hit: at the highest dose activity change, negative = growth inhibition, most hits filed as inhibitors | 420,000 compounds, 15% hits; further: potency means the concentration at half of the fitted maximal effect; nearly all actives have a fitted effect of over 55% in size
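Growth of hTDP1-complemented DT40 Tdp1-knockout cells is measured by ATP luminescence after at least 48 hr compound exposure at 37 °C, with DMSO substituting for the 20 nM CPT used in the parallel screen.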
ALOX12 inh – inhibitors of human 12S-lipoxygenase ALOX12; P18054; purified 12hLO, xylenol orange hydroperoxide absorbance; Potency, µM (highest dose often 108 µM), for inactives: at the highest dose activity change, negative = inhibition, actives largely listed as inhibitors; 580,000 compounds, 1.1% hits; further: potency means the concentration at half of the fitted maximal effect
Target sequence (P18054 whole entry, looked up): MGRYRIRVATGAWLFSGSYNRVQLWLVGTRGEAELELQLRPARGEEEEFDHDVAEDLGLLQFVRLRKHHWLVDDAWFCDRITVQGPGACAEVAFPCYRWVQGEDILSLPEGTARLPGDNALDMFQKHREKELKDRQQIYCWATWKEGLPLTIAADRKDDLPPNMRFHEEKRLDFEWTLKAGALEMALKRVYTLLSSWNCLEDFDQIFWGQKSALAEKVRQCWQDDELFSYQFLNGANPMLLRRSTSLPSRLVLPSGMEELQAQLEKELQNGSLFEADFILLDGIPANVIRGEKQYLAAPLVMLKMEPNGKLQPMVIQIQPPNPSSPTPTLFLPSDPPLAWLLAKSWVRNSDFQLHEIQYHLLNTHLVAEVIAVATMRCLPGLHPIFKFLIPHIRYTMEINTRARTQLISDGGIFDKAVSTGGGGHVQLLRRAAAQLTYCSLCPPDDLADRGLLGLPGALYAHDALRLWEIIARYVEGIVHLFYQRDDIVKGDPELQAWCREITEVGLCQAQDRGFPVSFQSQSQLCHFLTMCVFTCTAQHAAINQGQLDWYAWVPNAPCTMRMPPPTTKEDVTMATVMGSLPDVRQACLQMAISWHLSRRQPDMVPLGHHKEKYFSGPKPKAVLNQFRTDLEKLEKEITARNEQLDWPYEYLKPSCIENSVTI
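Hydroperoxide product was detected by ferrous iron/xylenol orange as the 573 to 405 nm absorbance ratio. Arachidonic acid at 40 uM (final) was turned over for 30 min at room temperature by 150 nM human 12hLO, pH 7.0 Hepes buffer, after 15 min compound preincubation.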
HT1080 IDH1KD tx – HT-1080 IDH1 knockdown cell toxicity (counter line); HT-1080 IDH1 knockdown viability, ATP luminescence, 48 h; Potency, µM (top dose mostly 46.1 µM), for the others: at the highest dose activity, negative = toxicity, usual class: cytotoxic; 360,000 compounds, 2% hits;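 further: potency means the concentration at half of the fitted maximal effect; 0% = DMSO wells and -100% = cell-free medium wells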
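Viability of IDH1-knockdown HT-1080 fibrosarcoma cells was assessed by CellTiter-Glo after 48 h at 37 °C with titrated compound; concentration-effect curves were classified by fit quality and response size.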
IL1B secr inh – blocks inflammasome-driven IL-1 beta release; THP-1 LPS/ATP IL-1B secretion, AlphaLISA, 16 h; stronger effect = lower value; activity change, % at 57.5 µM; 360,000 compounds, 4.7% hits; in the data active means activity change below about -50%; inconclusive means mostly about -30% to -49%
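Secreted IL-1B measured by AlphaLISA bead assay after 16 h compound exposure of THP-1 cells; compounds (final up to 57.5 uM) added 1 h before LPS (250 ng/mL) and ATP (1.25 mM) stimulation; lower signal means less secretion.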
HT1080NT lethal – kills 2HG-producing HT-1080-NT fibrosarcoma cells. HT-1080-NT fibrosarcoma viability, CellTiter-Glo ATP luminescence, 48 h. Potency, µM (doses to about 46.1 µM), for inactives: at the highest dose activity, negative = less viability, hits mostly cytotoxic. 360,000 compounds, 1.6% hits;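 further: NT is the 2HG producing partner of a matched IDH1 knockdown line; potency means the concentration at half of the fitted maximal effect; 0% = DMSO-treated cells and -100% = media-only wells without cells; nearly all actives have a fitted effect of over 55% in size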
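750 cells/well, RPMI + 5% FBS; 2 h settle, compound pin-transfer, 48 h at 37 degrees C. CellTiter-Glo 10 min RT, luminescence. Normalized to DMSO and media-only wells.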
* marks the source's active call; other numbers are inactive results; i = inactive; ? = inconclusive; . = no result given; [ ] = another dose, or the depositor's remark. The sample as a whole holds a higher share of hits than the screen did. Unless noted, the call rests on the fitted dose curve; in most records, active means well fitted curve in the direction sought with a large enough effect; inconclusive means small, poorly fitted or top-dose-only effect, or another doubt; inactive means no such curve, though single readings can be large; an effect the other way counts as inactive or inconclusive. Unless noted, on the % scale 0 is the no-effect control and ±100 the full control effect.

SMILES	DT40 TDP1 CPT	TDP1 cell noCPT	ALOX12 inh	HT1080 IDH1KD tx	IL1B secr inh	HT1080NT lethal
CCOC(=O)c1cnc(-n2nc(C)cc2C)nc1NNc1nc(C)cc(C)n1	-4%	-23%	i	0%	14	2%
CC1CN(c2nc3ccccc3nc2SCC(=O)Nc2ccc(F)cc2)CC(C)O1 (stereo not drawn)	15µM*	?	4%	-10%	-26	0%
CC(C)Oc1ccc(/C=C/C(=O)NCC2COc3ccccc3O2)cc1 (stereo not drawn)	8%	?	0%	-22%	-72*	-17%
Cc1cc(C=C(C#N)C#N)c(C)n1-c1ccncc1	.	.	-41%	.	.	.
Cc1cccc(Nc2nnc(Cc3ccccc3)c(=O)[nH]2)c1	.	.	-10%	.	.	.
CC1(C)CC(=O)C(C=Nc2ccc(O)cc2)=C(O)C1	?	23µM*	-16%	-2%[9.24 µM]	26	?
CCC1CN(S(=O)(=O)c2ccc3c(c2)NC(=O)CC(=O)N3)c2cc(Cl)ccc2O1 (stereo not drawn)	16µM*	21µM*	-5%	-19%	55	-19%
CCn1c(C)c(C)c2cc(C(=O)NCCc3ccco3)ccc21	-13%	-2%	-11%	0%	?	4%
Cc1cc(N2CCN(c3nc(-c4ccccc4)cs3)CC2)c2ccccc2n1	23µM*	21µM*	5%	1%	?	8%
Cc1ccc(S(=O)(=O)NCCO)c2ccccc12	.	.	-18%	.	.	.
Cc1ccc(C)c(OCC(=O)NC2CCCCCC2)c1	-28%	?	5%	-24%	-66*	-12%
COc1ccc(NC(=O)CN2C(=O)/C(=C3\SC(=S)N(C4CCS(=O)(=O)C4)C3=O)c3ccccc32)cc1 (stereo not drawn)	9.2µM*	18µM*	?	?	?	1%
CN1CCN(CCCN(Cc2cccs2)C(=S)Nc2ccc(Cl)cc2)CC1	?	?	-8%	-18%	-65*	-20%
CC(=O)Nc1ccc(S(=O)(=O)NCCSCc2ccc(Cl)cc2Cl)cc1	?	18µM*	0%	?	-56*	-26%
COc1cc2nc(Cl)nc(NC(C)C)c2cc1OC	14µM*	16µM*	.	-10%	.	-18%
C#CCn1c(=NC(=O)CSC(C)=O)sc2cc(F)ccc21	10µM*	21µM*	.	1%	-1	0%
CNC(=O)CN(C)Cc1coc(-c2ccc(C)cc2)n1	.	.	16%	.	.	.
c1ccc(CCn2cccc2)cc1	.	.	-7%	.	.	.
Cc1cc(C)nc(N/N=C/c2ccccc2OCc2ccc(Cl)cc2)n1	16µM*	?	2%	?	10	-22%
CCc1ccc(NC(=O)C2CCN(S(=O)(=O)c3c(C)noc3/C=C/N(C)C)CC2)cc1	?	9.2µM*	?	1%	-27	0%
O=C(CN(CC(=O)Nc1ccc(Br)cc1)CC(=O)Nc1ccc(Br)cc1)Nc1ccc(Br)cc1	.	.	11µM*	.	.	.
COCC1CN(S(=O)(=O)c2ccc3c(c2)CCCC3)CC12CCNCC2 (stereo not drawn)	.	.	33%	.	.	.
CCOc1cc(/C=C2/C(=O)ON=C2C)ccc1O	-17%	5%	?	-1%	-10	8%
Cc1c2cnccc2c(C)c2c1c1ccccc1n2CCOC(=O)c1ccccc1	?	11µM*	.	.	.	.
COc1ccc(/C=N/N(C)C2=NS(=O)(=O)c3ccccc32)cc1	9%	-4%	0%	-9%	-6	10%
SMILES	DT40 TDP1 CPT	TDP1 cell noCPT	ALOX12 inh	HT1080 IDH1KD tx	IL1B secr inh	HT1080NT lethal
c1ccc(CCN2CCN(c3ncnc4c3cnn4-c3ccccc3)CC2)cc1	23µM*	18µM*	0%	-1%	-10	2%
CN(C)c1ccc(/C=C2\Cc3ccccc3C2=O)cc1	?	3.5µM*	.	.	.	.
Cc1ccc(Cn2c(=O)n(CCCC(=O)NCc3ccc4c(c3)OCO4)c(=O)c3ccccc32)cc1	.	.	-27%	.	.	.
Cc1ccc(C)c(/C=C/C(=O)c2ccc(O)cc2)c1	.	.	-22%	.	.	.
CCCCCOc1ccc(Cn2ccnc2)cc1[N+](=O)[O-]	?	?	-9%	-2%	-11	-21%
CN(C(=O)Cn1nc(Cc2ccncc2)c2ccccc2c1=O)c1ccccc1F	.	.	-8%	.	.	.
O=c1[nH]c(CSc2nc3ccccc3o2)nc2cc(Cl)ccc12	.	.	8.9µM*	.	.	.
CN=c1scc(-c2ccccc2F)n1/N=C/c1ccc(O)c(O)c1O	13µM*	12µM*	35µM*	?	-14	-21%
O=C(CCC1CCN(c2cc(NC3CC3)ncn2)CC1)NCc1cc(F)cc(F)c1	.	.	24%	.	.	.
COC(=O)c1sc(NC(=O)C2CCCCC2)c(C(=O)OC)c1C	.	.	-5%	.	.	.
O=C(C1CCCCC1)N1C[C@@H](n2cc(-c3ccc(F)cc3)nn2)[C@H](O)C[C@@H]1c1ccc(Cl)cc1	18µM*	23µM*	9%	?	?	?
CC(NC(=O)C1CC1)C1CC2CCC1C2 (stereo not drawn)	.	.	32%	.	.	.
COCc1nc2ccccc2n1Cc1c(F)cccc1Cl	18µM*	13µM*	0%	-1%	3	5%
COc1ccc(C)cc1NC(=O)CNC(c1ccccc1)c1ccccc1	?	?	0%	12%	-6	-1%
CC(C)(C)NC[C@H](O)COc1ccccc1C1CCCC1	13µM*	10µM*	.	.	.	.
